# In the library only some 8.1% were active in any assay of this set; here they are far more common.
# RORg inh = blocks mouse ROR gamma transcriptional activity; P51450; Drosophila S2 Gal4-RORgamma UAS-luciferase reporter, 20 h; Potency, µM (doses to about 53.6 µM), actives largely listed as inhibitors; 310,000 tested, 5.4% active; also: nearly all actives have a fitted effect of over 60% in size
#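 Luciferase reporter read in Schneider cells carrying Gal4-RORγ (mouse) and UAS-Photinus luciferase; cells given compound 1 h before 700 uM copper sulfate induction, then incubated 20 h at ambient temperature.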
# VP16 counter = counter-screen for ROR gamma inhibitors: Gal4-VP16 reporter; Drosophila S2 Gal4-VP16 UAS-luciferase, luminescence, 20 h; Potency, µM (highest dose often 53.6 µM), actives largely listed as inhibitors; 310,000 tested, 3.5% active;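 also: Gal4-VP16 expression switched on by copper sulfate through the metallothionein promoter; nearly all actives have a fitted effect of over 50% in size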
# ClpP mod = qHTS Assay for Activators of ClpP. 340,000 tested, 1.9% active. Potency, µM (top dose mostly 57.5 µM). purified B. subtilis ClpP, FRET peptide cleavage, 20 min. ATP-dependent Clp protease proteolytic subunit (Bacillus subtilis (strain 168)), P80244; active = well fitted falling curve with a large enough effect; inconclusive = small, poorly fitted or top-dose-only effect; inactive = no such curve, though single readings can be large or run the other way; also: the source files actives as falling curves though it sought activators and does not explain the sign; nearly all actives have a fitted effect of over 65% in size
# Target sequence (P80244 whole entry, looked up): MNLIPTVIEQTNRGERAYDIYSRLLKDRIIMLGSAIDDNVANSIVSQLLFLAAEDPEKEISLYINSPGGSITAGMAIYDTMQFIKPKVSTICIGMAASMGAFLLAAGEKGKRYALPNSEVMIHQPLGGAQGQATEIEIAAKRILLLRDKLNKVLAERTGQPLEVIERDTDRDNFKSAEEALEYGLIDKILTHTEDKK
#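 Purified B. subtilis ClpP, 10 microg/mL final in Tris/HCl pH8 with KCl, BSA, glycerol and Tween-20, cleaved an Abz/nitrotyrosine-quenched decapeptide. Fluorescence (ex 320, em 430) was read at 0 and 20 min at room temperature. Delta was normalized to 5.8 microM ADEP and DMSO/no-enzyme controls.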
# PINK1 expr mod = PINK1 expression modulation; PINK1 immunofluorescence, high-content cytometry, 24 h; Potency, µM (doses to about 76.6 µM), usual class: activators; 410,000 tested, 0.2% active; AID 624263; active = well fitted activation curve with a large enough effect; inconclusive = small, poorly fitted or top-dose-only effect; cell line not stated here; also: nearly all actives have a fitted effect of over 65% in size
#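 Compound titrations (5 concentrations, 24 h) on a stable cell line; DMSO and CCCP controls. Endpoint: fixed-cell PINK1 immunofluorescence with mitochondrial, cell and nuclear markers, scanned by microplate cytometer.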
# Sfp inh = Sfp phosphopantetheinyl transferase inhibition. Q9F4F7. Biochemical Sfp PPTase activity, qHTS. Potency, µM, hits mostly inhibitors. 310,000 tested, 3.5% active;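 also: the enzyme is Sfp with the accession as filed and its product quenches rhodamine fluorescence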
#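 Sfp 15 nM + cpd, 15 min RT; start w/ rhodamine-CoA 5 uM, BHQ-2-YbbR 12.5 uM (final); 50 mM Hepes pH 7.6, 10 mM MgCl2, 0.01% NP-40, 0.01% BSA; read 525/598 nm at 0 and 30 min.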
# Epigenetic derep = regulators of epigenetic silencing causing reporter derepression in mouse cells. murine LDR cells, GFP reporter derepression, 30 h. Potency, µM (highest dose often 53.9 µM), most hits filed as activators. 280,000 tested, 0.2% active. AID 1865; also: nearly all actives have a fitted effect of over 60% in size
#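 Murine LDR cells bearing a silenced CMV-driven GFP reporter were exposed to compound for 30 h at 37 C. After PBS washes, GFP-positive cells (20-120 um objects) counted by laser-scanning microplate cytometry.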
# Numbers stand for hits; - = inactive; ? = inconclusive; . = no result given; [ ] = dose if it differs, or a comment. Unless noted, calls follow the shape of the dose curve; as a rule, active = well fitted curve in the direction sought with a large enough effect; inconclusive = small, poorly fitted or top-dose-only effect, or another doubt; inactive = no such curve, though single readings can be large; an effect the other way counts as inactive or inconclusive.
SMILES,RORg inh,VP16 counter,ClpP mod,PINK1 expr mod,Sfp inh,Epigenetic derep
COc1ccc(/C=N/c2c(-c3ccco3)nc3ccccn23)cc1OC,-,-,28.2µM,-,-,-
COc1ccc(N2CCN(C(=O)c3ccccc3NS(=O)(=O)c3ccccc3)CC2)cc1,-,-,28µM,-,-,.
O=c1c2ccccc2[nH]c(=S)n1CCc1ccccc1,1.58µM,3.16µM,7.08µM,-,-,-
COc1cc(C(=O)N(Cc2cccnc2)c2nc3cc(C)c(C)cc3s2)cc(OC)c1OC,.,.,-,-,.,-
CCOc1ccc2[nH]c(=O)c(CN(CCOC)C(=O)N3CCOCC3)cc2c1,-[0.365 µM],.,28.2µM,-,-,-
CCCCNC(=O)c1ccc2c(c1)ncn2-c1cc(OC)ccc1OC,.,.,-,-,.,-
CCCCCCCCCCOCCC(=O)O,-,-,.,.,-,-
N#Cc1c(C(F)(F)F)cc(-c2ccco2)nc1SCc1ccccn1,-,-,31.6µM,-,?,?
CCc1cccc(NC(=O)CSc2nc3ccccc3nc2N2CCCCC2)c1,.,.,?,-,.,-
Cc1ccc(N(CC(=O)N2CCN(c3ccc(Cl)cc3)CC2)S(=O)(=O)c2c(C)noc2C)cc1,.,.,-,-,.,-
Cc1ccc(-c2cc(C(=O)NCCc3ccccn3)c3ccccc3n2)c(C)c1,-,-,28µM,-,-,-
O=C(Cc1ccccc1Cl)Nc1nc2ccccc2[nH]1,7.08µM,?,.,-,-,-
CCOC(=O)C1CCN(S(=O)(=O)c2ccc(N3CCCCS3(=O)=O)cc2)CC1,.,.,-,-,.,-
CCCCN1C(=S)NC[C@@H]1Cc1cccc2ccccc12,3.2µM,11µM,-,-,-,-
O=C(/C=C/c1ccc(Br)cc1)c1ccco1,?,11µM,.,-,-,-
COC(=O)c1coc(-c2ccc(OC)cc2)c1C(=O)OC,-,-,32µM,-,-,-
COc1ccc(Cl)cc1NC(=O)C/C(C)=N/NC(=O)COc1ccc(C)cc1,11µM,-,.,-,-,.
Fc1ccc(-c2cc(C(F)(F)F)nc(NCc3ccccc3)n2)cc1,.,.,22µM,-,.,-
O=C(c1ccc2c(c1)OCO2)c1cn(Cc2ccc(F)cc2)c2ccccc2c1=O,.,.,-,-,.,-
Cc1ccc(NC(=S)N2CCCC2)cc1C,?,-,-,-,-,.
CCn1c(/C=C/c2c(C)n(CC)c3ccccc23)nc2ccccc2c1=O,-,-,-,18µM,-,-
CCCCC/C=C\C\C=C/C=C/C=C/[C@@H](SC[C@H](N)C(=O)NCC(=O)O)[C@@H](O)CCCC(=O)O,.,.,.,.,-,-
CCCCn1c(-c2cc(Cl)ccc2OC)n[nH]c1=S,3.2µM,10µM,-,-,?,-
O=C(Nc1sc2c(c1-c1nc3ccccc3[nH]1)CCCC2)C1CCCC1,10µM,-,10µM,-,-,-
O=C(O)c1ccccc1CSc1ncccc1C(=O)O,-,-,.,-,44.7µM,-
SMILES,RORg inh,VP16 counter,ClpP mod,PINK1 expr mod,Sfp inh,Epigenetic derep
N#C/C(=C\c1ccccc1)C(=O)N(c1ccccn1)C1CCCCC1,2.82µM,?,-,-,-,-
C=CCn1c(SCC(N)=O)nc2ccccc2c1=O,.,.,-,-,.,.
COc1cc2c(cc1OC)n(CC(=O)c1cccc(Cl)c1)c(=O)n1nc(CCn3nc(C)cc3C)nc21,.,.,-,-,.,-
Cc1cccnc1-c1cccc2c1OC(CNC(=O)C1CCCc3c1[nH]c1ccccc31)C2 (stereo not drawn),.,.,.,-,.,.
S=c1[nH]nc(-c2cccnc2)n1-c1ccccc1,7.9µM,?,-,-,79µM,-
S=C1NC2(CCCC2)N=C1c1ccccc1,5µM,-[10 µM],-,-,-,-
COc1ccc(-c2nnc(NC(=O)c3ccc(S(=O)(=O)N(C)CC4CCCO4)cc3)o2)c(OC)c1 (stereo not drawn),0.71µM,1µM,-,-,-,.
COCCOC(=O)c1ccc(NC(=O)COc2ccc([N+](=O)[O-])cc2)cc1,-,-,.,-,-,-
CCOc1ccc(-c2nnc(SCC(=O)NC(C)(C)C)nc2-c2ccc(OCC)c(OC)c2)cc1OC,-,-,-,-,-,.
O=C(Nc1nc2ccccc2s1)NC1CCCCC1,13µM,-,-,-,-,-
COC(=O)c1c(-c2ccc(Cl)cc2)noc1N1CCN(c2cccc(C(F)(F)F)c2)CC1,.,.,-,-,.,-
CN(C)S(=O)(=O)c1cccc(C(=O)NC(=S)N(CCC#N)Cc2cccnc2)c1,2µM,-[10 µM],-,-,44.7µM,-
CC1CC(=S)Nc2ccccc2N1C(=O)Nc1ccccc1 (stereo not drawn),10µM,?,-,-,-,-
O=C1OC(O)C(C(Cl)Cl)=C1Cl (stereo not drawn),2.24µM,2.82µM,.,.,.,.
CN(C)c1ccc(-c2nc(Nc3ccncc3)c3ccccc3n2)cc1,?,16µM,.,-,?,-
